A short description of assay [1]: compounds binding Alexa647 anti-His antibody – biochemical, small-molecule microarray, 635 nm fluorescence, artefact control for SMM control protein annotation, primary screen (AID 1128).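 Note: score merges feature fluorescence with signal-to-noise for each printed compound spot.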 The settings on record: higher = more signal.
Assay [2] deals with Human papillomavirus type 1a E7 protein (residues 1-88). As to the kind of experiment: HPV1a E7 small-molecule binders, primary screen, biochemical, small-molecule microarray, residues 1-88, 635 nm (AID 1129). The following applies: small-molecule microarray binding, fluorescence 635 nm; higher = more signal.
Assay [3] has as its target Focal adhesion kinase 1 (Homo sapiens) (UniProt Q05397). As to the kind of experiment: PTK2 protein binding on printed compound slides – biochemical, small-molecule microarray, 635/667 nm fluorescence, BSA, DTT, primary screen (AID 1130).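 Note: composite of spot emission at 667 nm and signal to noise over triplicate slides.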 The settings on record: 635 nm fluorescence, higher = more signal.
For assay [4], the system named is Fibrinogen (Alexa647-labelled). As to the kind of experiment: Alexa647-fibrinogen binding to printed small molecules – biochemical, small-molecule microarray, 635/667 nm fluorescence, artefact control for SMM control-protein annotation, profiling panel (AID 1131).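 Note: z-score merges 667 nm fluorescence with per-spot signal-to-noise over triplicate slides.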 The settings on record: fibrinogen-A647 binding fluorescence, higher = more signal.
The target in assay [5] is Follistatin (Homo sapiens) (UniProt P19883). As to the kind of experiment: FST protein binding to printed compounds – biochemical, small-molecule microarray, 635/667 nm fluorescence, primary screen (AID 1132). The settings on record: 635 nm fluorescence, higher = more signal.
In assay [6] the target is Fibroblast growth factor 2 (Homo sapiens) (UniProt P09038). As to the kind of experiment: basic fibroblast growth factor binding to printed compounds – biochemical, small-molecule microarray, 635/667 nm fluorescence, primary screen (AID 1133). The following applies: FGF2, fluorescence 635/667, higher = more signal.
A short description of assay [7]: JC-1 mitochondrial potential readout, lung cancer cells – cell-based, A549, JC-1 fluorescence, basal, 24 h, 100 nL, profiling panel (AID 1138).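 Note: A549 lung adenocarcinoma cells under basal conditions with no added stimulus; test concentration not given here.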 The settings on record: higher = more signal.
The subject of another assay is Lefty1. As to the kind of experiment: Lefty1 protein binding to printed compounds – biochemical, small-molecule microarray, 635/667 nm fluorescence, primary screen (AID 1139). The following applies: fluorescence 635/667, higher = more signal.
In assay [8] the test system is wheat germ agglutinin (Triticum aestivum), Alexa647-labelled. As to the kind of experiment: Alexa647-WGA lectin binding to printed small molecules – biochemical, small-molecule microarray, 635/667 nm fluorescence, artefact control for SMM control-protein annotation, profiling panel (AID 1140).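 Note: score merges 667 nm feature emission with signal to noise over triplicate slides.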 The settings on record: WGA-A647 binding, 635 nm fluorescence, higher = more signal.

In assay [9] the target is Luciferin 4-monooxygenase (Photinus pyralis) (UniProt P08659). As to the kind of experiment: inhibition of purified Photinus pyralis luciferase – biochemical, luminescence, purified enzyme, 2006 set, primary screen (AID 1141).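 Note: cell-free assay with purified firefly luciferase at 100 ng per well in PBS; test concentration not given here.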 The following applies: purified firefly luciferase, SteadyGlo luminescence, 30 min; higher = more signal, called active from +8 up or from −8 down.

Assay [10] relates to Wnt5a (protein binding on small-molecule microarray). As to the kind of experiment: small molecules binding Wnt5a protein – biophysical, small-molecule microarray, 635/667 nm fluorescence, primary screen (AID 1142).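 Note: fluorescence read at 667 nm with signal to noise per printed feature.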 The settings on record: 635 nm fluorescence, higher = more signal.
A short description of assay [11]: ATP-based viability of Huh7 replicon cells – cell-based, CellTiter-Glo luminescence, basal, 48 h, cytotoxicity control for HCV replication inhibitor project, primary screen (AID 1143).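 Note: Huh7 hepatoma cells carrying a hepatitis C replication reporter with no stimulus; test concentration not given here.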 The following applies: higher = more signal, called active from +8 up or from −8 down.
A short description of assay [12]: Pseudomonas biofilm growth suppression – PAO1 strain, BacTiter-Glo luminescence, LB-PBS, primary screen (AID 1144). The settings on record: P. aeruginosa PAO1 biofilm, 12 h, higher = more signal.
Assay [13] can be described thus: basal CRE-LacZ reporter activity in PC12 – cell-based, unstimulated, primary screen (AID 1145). The settings on record: no forskolin, luminescence, 4.5 h, higher = more signal, called active from +8 up or from −8 down.
The nature of assay [14]: forskolin-driven CRE-LacZ activity in PC12 – cell-based, CRE-LacZ reporter, forskolin-stimulated, primary screen (AID 1146).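 Note: PC12 cells with 6xCRE LacZ reporter stimulated by forskolin 10 µM; beta-galactosidase reporter signal reflecting CREB driven transcription.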 The following applies: luminescence, 4.5 h, higher = more signal, called active from +8 up or from −8 down.
Assay [15] deals with Streptavidin (Streptomyces avidinii) (UniProt P22629). As to the kind of experiment: compounds binding control protein streptavidin – biophysical, small-molecule microarray, 635/667 nm fluorescence, artefact control for SMM compound annotation, primary screen (AID 1147).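 Note: signal reflects streptavidin binding to arrayed compounds as a control protein.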 The settings on record: higher = more signal.
The nature of assay [16]: probe aInhba binding on compound microarray – biochemical, small-molecule microarray, 635/667 nm fluorescence, primary screen (AID 1148).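 Note: score merges 667nm spot fluorescence with signal-to-noise for antibody binding to printed compounds.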 The following applies: higher = more signal.
Assay [17] deals with Torsin-1A (Homo sapiens) (UniProt O14656). As to the kind of experiment: TOR1A wild-type binding on microarray – cell lysate, small-molecule microarray, lysate, 635/667 nm, primary screen (AID 1149). The following applies: COS7 hTOR1A-WT lysate, 635 nm fluorescence, higher = more signal.
The target is the same in assay [18]. As to the kind of experiment: torsin A mutant lysate binding on microarrays – cell lysate, small-molecule microarray, COS7 lysate, 635/667 nm fluorescence, primary screen (AID 1150).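 Note: score pools 667 nm emission and signal to noise measuring lysate protein binding.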 The following applies: COS7 hTOR1A mutant lysate, 635 nm fluorescence, higher = more signal.
The subject of assay [19] is Sonic hedgehog protein (Shh). As to the kind of experiment: Sonic hedgehog microarray binding compounds – biochemical, small-molecule microarray, 635/667 nm fluorescence, primary screen (AID 1151).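 Note: Shh protein binding to compounds spotted on small-molecule microarray slides; score combines spot fluorescence intensity with signal-to-noise across triplicate slides.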 The settings on record: 635 nm fluorescence, higher = more signal.

The source made the active and inactive calls. Unless noted, the rule behind the calls is not given here.

Chain of Fibroblast growth factor 2 (Homo sapiens) (P09038 whole entry, looked up): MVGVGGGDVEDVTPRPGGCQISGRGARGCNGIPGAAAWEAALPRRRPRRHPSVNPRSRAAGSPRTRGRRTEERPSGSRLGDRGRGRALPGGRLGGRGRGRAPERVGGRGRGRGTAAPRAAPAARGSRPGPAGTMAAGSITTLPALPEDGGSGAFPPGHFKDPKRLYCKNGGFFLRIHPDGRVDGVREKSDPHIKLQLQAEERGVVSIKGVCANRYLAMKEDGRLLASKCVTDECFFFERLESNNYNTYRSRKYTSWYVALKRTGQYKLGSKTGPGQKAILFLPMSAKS
Chain of Torsin-1A (Homo sapiens) (O14656 whole entry, looked up): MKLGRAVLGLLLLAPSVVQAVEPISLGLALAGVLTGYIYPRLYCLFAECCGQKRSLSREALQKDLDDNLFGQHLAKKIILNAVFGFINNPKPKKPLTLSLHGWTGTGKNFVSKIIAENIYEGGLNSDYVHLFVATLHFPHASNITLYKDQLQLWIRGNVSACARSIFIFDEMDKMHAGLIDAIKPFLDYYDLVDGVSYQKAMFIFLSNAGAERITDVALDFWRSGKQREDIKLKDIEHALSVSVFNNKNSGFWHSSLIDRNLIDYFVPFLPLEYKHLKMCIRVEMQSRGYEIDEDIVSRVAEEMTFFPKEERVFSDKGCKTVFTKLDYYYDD
Chain of Follistatin (Homo sapiens) (P19883 whole entry, looked up): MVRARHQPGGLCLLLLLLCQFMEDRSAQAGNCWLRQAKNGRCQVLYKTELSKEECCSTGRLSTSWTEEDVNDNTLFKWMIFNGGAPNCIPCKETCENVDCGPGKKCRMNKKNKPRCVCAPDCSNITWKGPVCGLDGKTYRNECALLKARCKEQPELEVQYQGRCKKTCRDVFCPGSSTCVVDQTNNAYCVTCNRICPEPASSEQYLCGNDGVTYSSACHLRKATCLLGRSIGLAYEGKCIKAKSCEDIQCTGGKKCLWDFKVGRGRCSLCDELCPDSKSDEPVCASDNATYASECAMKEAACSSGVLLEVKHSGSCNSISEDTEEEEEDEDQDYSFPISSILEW
Chain of Focal adhesion kinase 1 (Homo sapiens) (Q05397 whole entry, looked up): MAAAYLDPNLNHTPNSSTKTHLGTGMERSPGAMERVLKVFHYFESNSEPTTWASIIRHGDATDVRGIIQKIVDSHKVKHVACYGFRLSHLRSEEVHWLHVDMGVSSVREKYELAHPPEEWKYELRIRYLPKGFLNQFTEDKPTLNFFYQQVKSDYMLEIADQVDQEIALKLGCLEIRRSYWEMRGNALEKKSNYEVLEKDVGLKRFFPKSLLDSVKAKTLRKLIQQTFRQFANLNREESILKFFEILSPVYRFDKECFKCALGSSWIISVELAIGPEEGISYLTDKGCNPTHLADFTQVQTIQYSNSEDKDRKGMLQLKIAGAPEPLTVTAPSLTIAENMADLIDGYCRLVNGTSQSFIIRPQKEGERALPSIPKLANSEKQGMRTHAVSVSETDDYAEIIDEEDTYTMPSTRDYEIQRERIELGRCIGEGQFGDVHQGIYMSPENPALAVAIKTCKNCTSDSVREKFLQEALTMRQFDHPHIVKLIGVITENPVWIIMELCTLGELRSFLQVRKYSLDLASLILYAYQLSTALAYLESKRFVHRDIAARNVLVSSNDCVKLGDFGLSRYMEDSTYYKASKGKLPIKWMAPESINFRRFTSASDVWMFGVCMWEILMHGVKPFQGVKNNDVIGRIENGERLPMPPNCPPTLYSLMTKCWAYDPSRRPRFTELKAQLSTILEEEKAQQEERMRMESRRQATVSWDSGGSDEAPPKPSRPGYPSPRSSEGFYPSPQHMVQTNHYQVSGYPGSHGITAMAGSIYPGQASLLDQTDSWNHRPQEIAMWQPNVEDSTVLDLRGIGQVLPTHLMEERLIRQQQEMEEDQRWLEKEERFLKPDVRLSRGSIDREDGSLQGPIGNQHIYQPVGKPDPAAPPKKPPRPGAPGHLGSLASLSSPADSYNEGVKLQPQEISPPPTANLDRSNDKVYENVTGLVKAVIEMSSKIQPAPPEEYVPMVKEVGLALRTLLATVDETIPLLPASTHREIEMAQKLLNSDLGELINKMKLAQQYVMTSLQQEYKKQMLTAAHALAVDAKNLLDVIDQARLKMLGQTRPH
Chain of Streptavidin (Streptomyces avidinii) (P22629 whole entry, looked up): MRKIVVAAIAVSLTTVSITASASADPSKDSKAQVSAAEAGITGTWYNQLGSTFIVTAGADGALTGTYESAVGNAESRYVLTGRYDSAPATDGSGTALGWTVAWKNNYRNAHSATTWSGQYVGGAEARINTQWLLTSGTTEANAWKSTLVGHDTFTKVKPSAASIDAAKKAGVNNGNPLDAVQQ
Chain of Luciferin 4-monooxygenase (Photinus pyralis) (P08659 whole entry, looked up): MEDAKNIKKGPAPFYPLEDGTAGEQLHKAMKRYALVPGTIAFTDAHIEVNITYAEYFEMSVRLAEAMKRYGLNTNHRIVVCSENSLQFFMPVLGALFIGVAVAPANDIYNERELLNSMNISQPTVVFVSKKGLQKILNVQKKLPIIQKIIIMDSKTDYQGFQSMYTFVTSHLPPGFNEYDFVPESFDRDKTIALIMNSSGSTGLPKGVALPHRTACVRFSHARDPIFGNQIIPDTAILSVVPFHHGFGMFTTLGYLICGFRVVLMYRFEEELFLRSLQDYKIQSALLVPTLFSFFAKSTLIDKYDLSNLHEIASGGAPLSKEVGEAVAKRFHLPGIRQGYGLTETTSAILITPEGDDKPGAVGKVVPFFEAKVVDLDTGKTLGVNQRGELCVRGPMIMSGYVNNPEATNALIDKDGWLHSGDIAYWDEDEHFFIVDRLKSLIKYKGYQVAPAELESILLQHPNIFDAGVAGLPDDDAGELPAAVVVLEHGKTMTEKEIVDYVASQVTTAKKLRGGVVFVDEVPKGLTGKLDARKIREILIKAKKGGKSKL

Turning to `O=C1O[C@@H](c2ccccc2)[C@@H](c2ccccc2)N2[C@@H](c3ccc(O)cc3)[C@]3(C(=O)Nc4ccccc43)[C@@H](C(=O)Nc3nc4ccccc4s3)[C@H]12`, the composite z-score came to 1.07 in assay [1]; 1.18 in assay [2]; 0.708 in [3]; 0.975 in assay [4]; 1.2 in assay [5]; 0.398 in assay [6]. Besides, the composite z-score with Lefty1 is 0.745; in assay [8], 0.634; in assay [10] it was 1.09; in [15], 0.243; in assay [16], -0.128; with Torsin-1A (Homo sapiens) [17], 0.0151. The composite z-score in the assay with Torsin-1A (Homo sapiens) [18] was determined as 0.325; in [19] it was 0.183. For the same molecule, the z-score in assay [7] was -2.38; in [9], -1.1 (inactive); in assay [11], -4.19 (inactive); in [12] it was -1.87 (inactive); in assay [13], 0.389 (inactive); in assay [14], -0.0768 (inactive).
`C=CC[C@]1(C(=O)N(C)C)N=C(c2ccc(OCCCO)cc2)O[C@H]1c1ccccc1N=[N+]=[N-]`: the composite z-score in assay [1] was 2.04; in assay [2], 1.22; in assay [3], 0.264; in assay [4], 1.02; in assay [5] it was 0.899; in assay [6], -0.267. Moreover, the composite z-score in the assay on Lefty1 is -0.0297; in assay [8], 1.25; in [10], 0.596; in [15], 1.61; in assay [16], -0.0136; in the assay with Torsin-1A (Homo sapiens) [17], 0.73. The results for the composite z-score (with Torsin-1A (Homo sapiens) [18]; in assay [19]) were 0.696 and -1.32, respectively. Besides, the z-score was 1.08 in assay [7]; -9.41 (active) in [9]; -2.58 (inactive) in assay [11]; 0.00404 (inactive) in [12]; 1.99 (inactive) in assay [13]; -1.23 (inactive) in assay [14].
`NC(=O)NCC#Cc1ccc2c(c1)[C@]1(C(=O)N2)[C@H](C(=O)O)[C@H]2C(=O)O[C@H](c3ccccc3)[C@H](c3ccccc3)N2[C@@H]1c1ccccc1OCCO`: the composite z-score in assay [1] came out at 1.18; in assay [2], 0.866; in assay [3] it was 0.129; in [4], 0.809; in assay [5], 1.03; in [6], 0.836. In addition, the composite z-score in the assay with Lefty1 is 1.2; in [8], 1.16; in [10], 0.697; in assay [15] it was 1.1; in assay [16], 0.374; with Torsin-1A (Homo sapiens) [17], 0.712. Besides, the values for the composite z-score (in the assay with Torsin-1A (Homo sapiens) [18]; in assay [19]) were 0.651 and 1.41, respectively. In addition, the z-score was 0.246 in assay [7]; -4.72 (inactive) in assay [9]; -1.95 (inactive) in [11]; -1.26 (inactive) in assay [12]; 0.0384 (inactive) in assay [13]; 0.143 (inactive) in assay [14].
Consider `COCCOC(=O)N1C(=O)[C@@]2(c3cc(C#Cc4ccc(OC)cc4)ccc31)[C@H](C(=O)NC[C@H](O)c1ccccc1)[C@H]1C(=O)O[C@H](c3ccccc3)[C@H](c3ccccc3)N1[C@@H]2c1ccc(O)cc1`, for which the composite z-score was determined as 0.933 in assay [1]; 1.16 in assay [2]; 0.33 in [3]; 0.912 in assay [4]; 1.16 in assay [5]; 1.01 in assay [6]. Moreover, the composite z-score in the assay with Lefty1 was 1.19; in assay [8], 0.666; in assay [10], 0.317; in assay [15], 0.582; in [16], 0.0228; in the assay with Torsin-1A (Homo sapiens) [17], 0.772. Besides, the figures for the composite z-score (in the assay with Torsin-1A (Homo sapiens) [18]; in [19]) were 0.527 and 1.73, respectively. The z-score was -1.47 in assay [7]; 0.273 (inactive) in assay [9]; -2.05 (inactive) in assay [11]; -0.392 (inactive) in assay [12]; -1.01 (inactive) in assay [13]; -1.19 (inactive) in [14].
For the molecule `O=C1C[C@]2(c3ccc([N+](=O)[O-])cc3)C(=O)N(Cc3ccccc3)c3cc(CO)ccc3[C@H]2N1CC12CC3CC(CC(C3)C1)C2`, the composite z-score was -1.43 in assay [1]; -0.835 in [2]; -0.536 in [3]; -1.28 in assay [4]; -1.06 in assay [5]; -0.653 in assay [6]. For the same molecule, the composite z-score with Lefty1 was -1.17; in assay [8] it was -0.786; in [10], -0.186; in assay [15], -1.04; in assay [16], -0.325; in the assay with Torsin-1A (Homo sapiens) [17], -0.659. Also, the composite z-score was 0.263 in the assay with Torsin-1A (Homo sapiens) [18] and -0.419 in assay [19]. For the same molecule, the z-score in assay [7] is -0.0834; in [9], -0.271 (inactive); in assay [11] it was 0.349 (inactive); in [12], 0.435 (inactive); in assay [13], -0.491 (inactive); in [14], 0.245 (inactive).

The values above are taken from PubChem BioAssay.
